TGFb inhibitor = inhibitors of TGF-b signaling; Potency, µM (doses to about 46.1 µM), without a hit: at the highest dose activity, negative = inhibition, hits mostly inhibitors; HepG2 CAGA-GFP TGF-b/SMAD3 reporter, GFP fluorescence, 18 h; TGF-beta stimulated, 500 pg/mL final; 410,000 compounds, 1.2% hits; also: % is scaled to controls: 0 for no effect and ±100 for the full control effect; nearly all actives have a fitted effect of over 65% in size
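HEPG2 CAGA-GFP, 1000 cells/well; 2 h settle, 37 C; cpd via pin tool; TGF-b 500 pg/mL final; 18 h, 37 C; GFP imaging ex488/em500-530; %Activity normalised to -TGF-b and +DMSO controls; CRC fit, curve class.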
KB-3-1 tox = KB-3-1 parental cell cytotoxicity | KB-3-1 viability, CellTiter-Glo ATP luminescence, 72 h | AID 1347075 | Potency, µM (top dose mostly 46.1 µM), most hits filed as cytotoxic | 400,000 compounds, 1.4% hits; also: % is scaled to controls: 0 for no effect and ±100 for the full control effect; nearly all actives have a fitted effect of over 60% in size
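KB-3-1 parental drug-naive adenocarcinoma cells in DMEM/10% FBS, incubated 72 h at 37 C with pin-transferred compounds across a concentration series. Viability by CellTiter-Glo luminescence; concentration-response curves fitted after normalization.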
HepG2 tox-1 = HepG2 cytotoxicity, counter-screen for TGF-b inhibitors; HepG2 CAGA-GFP viability, ATP luminescence, 18 h; Potency, µM (titrated, usually from 46.1 µM), without a hit: at the top dose activity change, negative = cytotoxicity, actives largely listed as cytotoxic; 410,000 compounds, 0.76% hits; AID 588856
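HepG2 CAGA-GFP cells (1000/well, DMEM with 1% FBS) received compound, then TGF-beta at 500 pg/mL final, and were incubated 18 hours at 37 degrees C. Viability was read by CellTiter-Glo luminescence. Media-only wells were set as complete cell-killing and DMSO as no toxicity.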
HT1080-NT tox = kills 2HG-producing HT-1080-NT fibrosarcoma cells. HT-1080-NT fibrosarcoma viability, CellTiter-Glo ATP luminescence, 48 h. Potency, µM (doses to about 46.1 µM), for the others: top-dose activity, negative = less viability, usual class: cytotoxic. 360,000 compounds, 1.6% hits;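 also: NT is the 2HG producing partner of a matched IDH1 knockdown line; 0% = DMSO-treated cells and -100% = media-only wells without cells; nearly all actives have a fitted effect of over 55% in size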
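Viability by CellTiter-Glo luminescence after 48 h compound exposure at 37C of HT-1080-NT cells (750/well, RPMI, 5% FBS). % activity scaled between DMSO wells and medium-only wells, then curve-fitted and categorized by curve class.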
KB-V1 MDR tox = KB-V1 MDR subline cytotoxicity. 400,000 compounds, 3.4% hits. Potency, µM (series often up to 46.1 µM), usual class: cytotoxic. KB-V1 MDR cells viability, CellTiter-Glo, 72 h; also: % is scaled to controls: 0 for no effect and ±100 for the full control effect; nearly all actives have a fitted effect of over 60% in size
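Cytotoxicity toward P-gp-expressing KB-V1 cells was determined as loss of CellTiter-Glo luminescence after 72 h at 37 degrees C. Compounds were tested in quantitative HTS format across a concentration range, with curves fitted to normalized data.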
HT1080 IDH1KD tx = kills HT-1080 cells with IDH1 knockdown. HT-1080 IDH1 knockdown viability, ATP luminescence, 48 h. Potency, µM (highest dose often 46.1 µM), without a hit: top-dose activity, negative = toxicity, most hits filed as cytotoxic. 360,000 compounds, 2% hits. AID 686971;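 also: 0% = DMSO wells and -100% = cell-free medium wells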
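Using the IDH1-knockdown HT-1080 line run in the same batch and compound series as the NT line, viability after 48 h at 37 °C was determined by CellTiter-Glo luminescence and expressed as % activity.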
TGFb CAGA inh = TGF-b pathway inhibition, cherry-pick retest | 1,600 compounds, 63% hits | shares compounds with TGFb inhibitor | HepG2 CAGA-GFP TGF-b reporter, GFP fluorescence, 18 h; cells stimulated with TGF-beta, 500 pg/mL | Potency, µM (doses to about 46.1 µM), for the others: top-dose activity, negative = inhibition, hits mostly inhibitors; also: % is scaled to controls: 0 for no effect and ±100 for the full control effect; nearly all actives have a fitted effect of over 65% in size
HepG2 tox-2 = counter-screen for TGF-b inhibitors: cytotoxicity in HepG2 cells; shares compounds with TGFb inhibitor; HepG2 CAGA-GFP viability, ATP luminescence, 18 h; cells stimulated with TGF-beta, 500 pg/mL; Potency, µM (highest dose often 46.1 µM), for inactives: at the top dose activity, negative = cytotoxicity, most hits filed as inhibitors; 1,600 compounds, 27% hits; also: % is scaled to controls: 0 for no effect and ±100 for the full control effect; nearly all actives have a fitted effect of over 70% in size
CCL64 TGFb inh = orthogonal confirmation of TGF-b inhibitors in CCL64 cells. AID 720536. shares compounds with TGFb inhibitor. 1,600 compounds, 41% hits. Potency, µM (doses to about 46.1 µM), without a hit: at the highest dose activity, negative = inhibition, usual class: inhibitors. CCL64 CAGA-GFP reporter, TGF-b stimulated, GFP fluorescence, 18 h; also: nearly all actives have a fitted effect of over 65% in size
TGFb COP inh = TGF-b inhibition validated with COP promoter | 1,600 compounds, 3% hits | Potency, µM (titrated, usually from 46.1 µM), for the others: at the highest dose activity, negative = inhibition, most hits filed as inhibitors | AID 720537 | shares compounds with TGFb inhibitor | HepG2 COP-GFP TGF-b reporter, GFP fluorescence, 18 h; cells stimulated by added recombinant TGF-beta; also: nearly all actives have a fitted effect of over 70% in size
Starred values were filed as active, the others as inactive. A selection: hits, their analogues and other compounds. The true share with any hit is near 6.6%. Calls follow the shape of the dose curve; as a rule, active = well fitted curve in the direction sought with a large enough effect; inconclusive = small, poorly fitted or top-dose-only effect, or another doubt; inactive = no such curve, though single readings can be large; an effect the other way counts as inactive or inconclusive. Potency is read from the fitted curve at half-maximal effect.

Screening CCOC(=O)c1c(C)oc2c1c(C=NCc1ccccn1)c(O)c1ccccc12 returned TGFb inhibitor inconclusive, KB-3-1 tox inconclusive, HepG2 tox-1 -6%, HT1080-NT tox -5%, KB-V1 MDR tox inconclusive, HT1080 IDH1KD tx -13%, TGFb CAGA inh inconclusive, HepG2 tox-2 inconclusive, CCL64 TGFb inh 18µM* and TGFb COP inh 29%.
O=C(O)c1ccc(-n2ccnc2)c([N+](=O)[O-])c1 was read as TGFb inhibitor -4%, KB-3-1 tox inactive, HepG2 tox-1 -2%, HT1080-NT tox 17%, KB-V1 MDR tox inconclusive and HT1080 IDH1KD tx 13%.
COc1ccc([C@H]2CC(=O)C=C(/C=C/c3ccccc3)C2)cc1OC was read as TGFb inhibitor 13µM*, KB-3-1 tox inactive, HepG2 tox-1 -6%, HT1080-NT tox -17%, KB-V1 MDR tox inactive, HT1080 IDH1KD tx -1%, TGFb CAGA inh inconclusive, HepG2 tox-2 -19%, CCL64 TGFb inh inconclusive and TGFb COP inh 14%.
Screening Cc1ccc(C(=O)c2sc3nc4c(cc3c2N)CCC4)cc1 returned TGFb inhibitor -6%, KB-3-1 tox inactive, HepG2 tox-1 -14%, HT1080-NT tox 21%, KB-V1 MDR tox inactive and HT1080 IDH1KD tx 8%.
Screening N#CCc1ccc(NC(=O)/C=C/c2ccc([N+](=O)[O-])o2)cc1 returned TGFb inhibitor 7.1µM*, KB-3-1 tox 5.2µM*, HepG2 tox-1 11µM*, HT1080-NT tox 3.3µM*, KB-V1 MDR tox inconclusive, HT1080 IDH1KD tx 2.9µM*, TGFb CAGA inh 2.6µM*, HepG2 tox-2 5.8µM*, CCL64 TGFb inh 9.2µM* and TGFb COP inh inconclusive.
For CC1CCc2nc(-c3cc4ccc(O)cc4oc3=O)sc2C1 (stereo not drawn) the results were TGFb inhibitor 170%, KB-3-1 tox inconclusive, HepG2 tox-1 -6% and KB-V1 MDR tox inactive.
Screening Cc1ccc(S(=O)(=O)c2ccc([N+](=O)[O-])cn2)cc1 returned TGFb inhibitor 2.8µM*, KB-3-1 tox 6.5µM*, HepG2 tox-1 7.1µM*, HT1080-NT tox 2.6µM*, KB-V1 MDR tox 9.2µM*, HT1080 IDH1KD tx 4.6µM*, TGFb CAGA inh 3.3µM*, HepG2 tox-2 2.9µM*, CCL64 TGFb inh 3.3µM* and TGFb COP inh 5.2µM*.
COc1cc2c(c(OC)c1OC)-c1ccc(OC)c(=O)cc1C(NC(=O)c1ccccc1)CC2 (stereo not drawn) was read as TGFb inhibitor inconclusive, KB-3-1 tox 0.0092µM*, HepG2 tox-1 -16%, HT1080-NT tox 0.073µM*, KB-V1 MDR tox inconclusive, HT1080 IDH1KD tx 0.021µM*, TGFb CAGA inh inconclusive, HepG2 tox-2 0%, CCL64 TGFb inh inconclusive and TGFb COP inh inconclusive.
Screening Cc1ccc2sc(N(CCCN(C)C)C(=O)CCS(=O)(=O)c3ccccc3)nc2c1C returned TGFb inhibitor 5.6µM*, KB-3-1 tox 16µM*, HepG2 tox-1 6.3µM*, HT1080-NT tox inconclusive, KB-V1 MDR tox inactive, HT1080 IDH1KD tx inconclusive, TGFb CAGA inh inconclusive, HepG2 tox-2 inconclusive, CCL64 TGFb inh 3.3µM* and TGFb COP inh inconclusive.
Screening CCN(CC)S(=O)(=O)c1cccc(NC(=O)c2ccc(-n3nc(C)cc3C)cc2)c1 returned TGFb inhibitor 7.9µM*, KB-3-1 tox inconclusive, HepG2 tox-1 -1%, HT1080-NT tox -6%, KB-V1 MDR tox 2.9µM*, HT1080 IDH1KD tx 0%, TGFb CAGA inh inconclusive, HepG2 tox-2 -18%, CCL64 TGFb inh -1% and TGFb COP inh -9%.
`CCN(c1ccccc1)S(=O)(=O)c1ccc(NC(=O)c2nc(S(C)(=O)=O)ncc2Cl)cc1` gave TGFb inhibitor 6.3µM*, KB-3-1 tox 5.2µM*, HepG2 tox-1 6.3µM*, HT1080-NT tox 18µM*, KB-V1 MDR tox inconclusive, HT1080 IDH1KD tx 16µM*, TGFb CAGA inh 4.1µM*, HepG2 tox-2 5.2µM*, CCL64 TGFb inh 1.5µM* and TGFb COP inh 6.5µM*.
Screening Cc1ccc(-c2nnc(SCC(=O)c3ccc(Cl)cc3)n2-c2ccccc2)cc1 returned TGFb inhibitor 2% and HepG2 tox-1 1%.
For CCN(CC)S(=O)(=O)c1cccc(NC(=O)CCSc2ccc(Cl)cc2)c1 the results were TGFb inhibitor 10µM*, KB-3-1 tox inconclusive, HepG2 tox-1 7%, HT1080-NT tox -26%, KB-V1 MDR tox inconclusive, HT1080 IDH1KD tx -25%, TGFb CAGA inh 21µM*, HepG2 tox-2 inconclusive, CCL64 TGFb inh 26µM* and TGFb COP inh 26%.
Screening Cc1cc(Nc2nc3ccccc3nc2Cl)n(-c2ccccc2C)n1 returned TGFb inhibitor inconclusive, KB-3-1 tox inactive, HepG2 tox-1 1%, HT1080-NT tox inconclusive, KB-V1 MDR tox inactive and HT1080 IDH1KD tx -16%.
CSc1ccc(CNC(=O)c2ccccc2NC(=O)c2nsc3ccccc23)cc1 was read as TGFb inhibitor 6%, KB-3-1 tox inactive, HepG2 tox-1 -11% and KB-V1 MDR tox inactive.
